The values that follow come from PubChem BioAssay AID1789 (The Scripps Research Institute Molecular Screening Center, 2009).

About 2,700 (0.93%) of roughly 290,000 compounds were called active.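 The calls were made as follows: active = inhibition above the screen-wide mean plus 3 SD, computed separately per campaign (cut at about 16% in these data); inactive = the rest.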 This excerpt belongs to a sample that is enriched for actives.

For this experiment, the system named is Heat shock protein HSP 90 (rabbit reticulocyte lysate; luciferase refolding). As to the kind of experiment: HSP90 inhibitors, primary screen, cell lysate, luminescence (AID 1789).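 Also: 0% = DMSO wells and 100% = 60 µM geldanamycin wells; inhibitors lower the luminescence because luciferase stays unfolded.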 As to conditions: 3 h, at 5.6 µM, hits give high values.
`Clc1ccc(-c2ncc3ccccn23)c(Cl)c1`: the inhibition was 4.35% (inactive). As for `CC(=O)N1CCC(C(=O)OCc2ccc(Cl)cc2)(c2ccccc2)CC1`, the figure is -1.35% (inactive); as for `COc1ccc(C(=O)O/N=C(\N)c2ccccn2)cc1[N+](=O)[O-]`, -3.48% (inactive). Under `C=CCCC(=O)Nc1nc(C)c(-c2csc(Nc3ccc(Cl)cc3)n2)s1` stands 6.06% (inactive); under `OC(c1nc2ccccc2[nH]1)C(O)C(O)C(O)c1nc2ccccc2[nH]1` (stereo not given), -0.14% (inactive).

With `COCC1CCN(C(=O)CCc2nnc(C3(c4ccc(Cl)cc4)CCC3)o2)C1` (stereo not given), the inhibition is -3.96% (inactive).

Consider `S=c1[nH]nc(-c2ccco2)n1/N=C/c1ccccc1`, for which the inhibition was 1.32% (inactive). Under `O=C(OCC(=O)c1c[nH]c2ccccc12)c1cccc(O)c1` stands -4.88% (inactive); under `COc1cc(/C=N/Nc2nn3cnnc3c3ccccc23)cc(OC)c1OC`, -1.69% (inactive). Under `O=c1c2ccccc2ncn1/N=C/c1ccccc1` stands 16.4% (active); under `O=C(NCc1ccco1)/C(=C\c1cccc([N+](=O)[O-])c1)NC(=O)c1ccco1`, -0.13% (inactive); under `COc1cccc(C(=O)N/N=C(\C)c2cccc(NC(=O)c3ccc(F)cc3)c2)c1OC`, -0.84% (inactive).

In the case of `Cn1ncc2c(NNC(=O)Cc3cccc4ccccc34)ncnc21`, the inhibition was 5.78% (inactive). As for `COc1ccc2c(c1)C(NS(=O)(=O)OCC(Cl)(Cl)Cl)CCC2` (stereo not given), the inhibition was -3.42% (inactive). As for `Cc1ccc(SCCC(=O)OCC(=O)Nc2ncc(Cl)cc2Cl)cc1`, the figure is 3.89% (inactive). Under `C=C(C)CNC(=O)c1ccc(OC2CCN(C(=O)COC)CC2)cc1` stands 2.35% (inactive); under `Cc1cccc(N=C2NN=C(c3c[nH]c4ccccc34)CS2)c1`, 8.26% (inactive). Under `Cc1cccc(CCNC(=O)Cn2ncc3c([nH]c4ccc(C)cc43)c2=O)c1` stands 20.9% (active). In the case of `Cc1ccc2cc(/C=N/Nc3ccc(C(=O)O)cc3)c(Cl)nc2c1`, the inhibition was 1.97% (inactive). Under `NC(=O)c1ccc(NC(=O)COC(=O)c2c3c(nc4ccccc24)/C(=C\c2ccc4c(c2)OCO4)CCC3)cc1` stands -5.16% (inactive); under `CCOC(=O)N1CCC(NC(=O)CCc2ccccc2)CC1`, 2.73% (inactive); under `COC(=O)C1[C@H]2SC(C)(C)C(C(=O)OC)N2C(=O)N1Cc1nc2ccccc2s1` (stereo not given in full), 26.1% (active). Take `CCN(CCCNC(=O)c1ccc2c(c1)NC(=O)CN2C)c1cccc(C)c1`: the inhibition was 19.6% (active). As for `Cc1cc(N=Nc2ccc3ccccc3c2)ccc1O`, the figure is -3.33% (inactive).

As for `COC(=O)[C@@H](Cc1ccccc1)NC(=O)NCCc1ccccc1`, the inhibition was 5.73% (inactive). Under `O=C(Nc1cccc(Cl)c1)C1CCCN(c2cnccn2)C1` (stereo not given) stands -2.56% (inactive); under `Cc1ccsc1C(=O)OCC(=O)c1cc(C)n(CC2CCCO2)c1C` (stereo not given), 82.5% (active); under `COc1ccc(/C=N/NC(=O)c2ccc3c(c2)OCCO3)c(OC)c1`, 2.94% (inactive). Under `CCN(C(=O)c1cc([N+](=O)[O-])ccc1NCc1cccnc1)c1ccccc1` stands -2.39% (inactive); under `CCN1CCN(Cc2nc3c(c(=O)n(C)c(=O)n3C)n2CC(=O)c2ccccc2)CC1`, 0.91% (inactive).

Turning to `O=C(Nc1ccc(N2CCOCC2)cc1)c1ccc2c(c1)OCO2`, the inhibition is 4.41% (inactive). As to `CCCOc1ccccc1C(=O)NCCCC(=O)O`, the inhibition is 1.45% (inactive). As for `CC(C)CNC(=O)CC(NCC(C)C)C(=O)O` (stereo not given), the figure is 21.9% (active); as for `CN1CCN(S(=O)(=O)c2cccc(C(=O)O)c2)CC1`, -1.11% (inactive); as for `CCOC(=O)c1cc(Sc2ccccc2N)cc(C(=O)OCC)n1`, 7.9% (inactive). As for `O=C(C1CCN(Cc2ccc(Cl)cc2)CC1)N1CCN(Cc2ccc3c(c2)OCO3)CC1`, the figure is 3.57% (inactive); as for `O=S(=O)(c1ccccc1)c1nc(-c2ccccc2)oc1NCCCN1CCOCC1`, -4.19% (inactive); as for `COc1ccc(OC)c(NC(=O)c2cccc(S(=O)(=O)N3CCN(C(C)=O)CC3)c2)c1`, 0.82% (inactive). Under `COC(=O)c1sc(NC(=S)NC(=O)c2ccc(C)cc2)nc1C` stands 1.68% (inactive); under `CCOC(=O)c1c(-c2ccc(C)cc2)csc1/N=C(\C)C1=C(O)c2ccccc2C1=O`, -2.27% (inactive); under `COc1cc(OC)cc(C(=O)NCCSCc2ccc(Cl)cc2)c1`, 2.62% (inactive).

For the compound `O=C(O)Cc1sc(-c2ccccc2)nc1-c1cccs1`, the inhibition was -2.42% (inactive). As for `CCOC(=O)C1=C(c2ccc(OC)cc2)C(=O)c2ccccc2C1=O`, the figure is 87.2% (active); as for `COc1cccc(CNS(=O)(=O)c2ccc3c(c2)CC(C)N3C(C)=O)c1` (stereo not given), -0.03% (inactive). As for `CC(C)C[C@H](NC(=O)N1CCn2c1nc1ccccc12)C(=O)NC1CC1`, the figure is -4.43% (inactive); as for `CCN(CC)S(=O)(=O)c1ccc(-c2cn3ccc(C)cc3n2)cc1`, 1.15% (inactive); as for `Cc1ccc2[nH]c3c(=O)n(CC(=O)NCCc4ccc(Cl)cc4)ncc3c2c1`, -1.14% (inactive). Under `COc1ccc(C(=O)NC2CCN(C(=S)Nc3ccccc3)CC2)cc1` stands 3.9% (inactive); under `O=C(c1ccncc1)c1ccc([N+](=O)[O-])cc1`, 1.75% (inactive); under `O=C(OCc1ccc(-c2ccccc2)cc1)c1cccc(O)c1`, 18.4% (active).

In the case of `COc1ccccc1NC(=O)CN(c1ccccc1OC)S(=O)(=O)c1ccccc1`, the inhibition is 0.43% (inactive). As for `C/C(=N\NC(=O)c1ccccc1F)c1ccccn1`, the figure is 21.6% (active).

On to `CC(=O)c1ccc(NC(=O)Cn2c(=O)oc3ccccc32)cc1`, for which the inhibition was -5.66% (inactive). With `CCCCNC(=O)Nc1c(C)cc(SC#N)cc1C`, the inhibition was 36.7% (active). Under `COc1cc(C2CC(=O)c3cnc(NC(C)=O)nc3C2)cc(OC)c1OC` (stereo not given) stands -1.32% (inactive); under `Nc1ccc(-c2sc(N)nc2-c2ccccc2)cc1`, -4.32% (inactive). Under `Nc1nnnn1/N=C/c1cccc(Br)c1` stands -1.72% (inactive); under `O=C(O)CSc1c2c(nc3cc(C(=O)Nc4cccc(C(F)(F)F)c4)ccc13)CCCC2`, -0.05% (inactive).

Regarding `Oc1ccc(N=Nc2nccs2)c(O)c1`, the inhibition was 0.13% (inactive). As for `CCOC(=O)N1CCN(Cc2nc3c(c(=O)n(C)c(=O)n3C)n2Cc2ccccc2)CC1`, the figure is 57.6% (active); as for `CC1CC(C)CN(CCCNC(=O)Cn2ncc3c([nH]c4ccccc43)c2=O)C1` (stereo not given), 2.52% (inactive); as for `CCCn1nc(NC(=O)C(C)C)c2cc3cc(OC)ccc3nc21`, -7.87% (inactive). As for `CCOc1ccc(N/C=C/C(=O)c2ccccc2)cc1`, the figure is 51% (active). On to `COC(=O)c1sc(NC(=O)c2csc3c2CCCC3)nc1C`, for which the inhibition is 35.7% (active). Under `Cc1nc2cc(NC(=O)NC3CC3)ccc2n1C` stands -3.15% (inactive); under `O=C(Nc1ccc(Cl)cc1)c1cccc(OC(=S)N2CCOCC2)c1`, -7.8% (inactive). As for `CCOc1ccc(NC(=O)[C@H](C)NC(=O)C2CC(=O)N(c3ccc(OC)cc3)C2)cc1` (stereo not given in full), the figure is 2.77% (inactive); as for `CCCCC(=O)Nc1nc(C)c(-c2csc(Nc3ccc(Cl)cc3)n2)s1`, 16.9% (active); as for `C[n+]1cc(-c2ccccc2)oc1-c1ccccc1`, 0.81% (inactive).

Turning to `Oc1c(Cl)cc(Cl)cc1/C=N/c1ncn[nH]1`, the inhibition is -0.17% (inactive). Under `N#C[C@]1(S(=O)(=O)c2ccccc2)C[C@@H]2ON=C(c3cccc(Br)c3)[C@@H]2C1` stands 0.82% (inactive); under `CCN(CC)C(=O)c1sc2nc(-c3ccccc3)ccc2c1N`, 16.5% (active). As for `COc1ccc(-c2onc3ccc(C(C)=O)cc23)cc1`, the figure is 3.03% (inactive); as for `Cc1ccc(-c2csc(NNC(=O)c3ccccc3)n2)cc1`, 0.18% (inactive); as for `O=C(N/N=C/c1ccoc1)c1ccc(Cl)cc1Cl`, -0.55% (inactive). For the compound `c1ccc(CN2CCC(N=C3NN=C(c4ccc5c(c4)OCCO5)CS3)CC2)cc1`, the inhibition was 13.2% (inactive). On to `O=c1oc2ccccc2cc1-c1cn(-c2ccccc2)c(=S)[nH]1`, for which the inhibition is 65.7% (active).

Take `Cc1ccc2nc(/C(C#N)=C\c3ccc(OC(=O)c4cccs4)cc3)[nH]c2c1`: the inhibition is 30.5% (active). On to `Cn1c(=O)c2c(nc(CN3CCOCC3)n2Cc2ccccc2)n(C)c1=O`, for which the inhibition is 8.36% (inactive). For the compound `CC(=O)Nc1ccc(-c2nc3ccccc3o2)cc1`, the inhibition is 2.88% (inactive).

`COc1cccc(NC(=O)C/C(C)=N/NC(=O)C2CCCCC2)c1`: the inhibition was -2.92% (inactive).

`Cc1ccc(SCC(=O)NNC(=O)c2ccc(S(C)(=O)=O)cc2)cc1`: the inhibition was 2.29% (inactive). On to `COc1ccc(Cl)cc1-n1c(=S)sc2c(=O)n(-c3ccc(F)cc3)c(SCC(=O)O)nc21`, for which the inhibition is -4.32% (inactive).

In the case of `Cc1sc2ncn(CC(=O)NCCCC(=O)N3CCN(c4ccccc4F)CC3)c(=O)c2c1C`, the inhibition is -3.37% (inactive).

On to `COc1ccccc1-c1cnn2c(N3CCOCC3)cc(C)nc12`, for which the inhibition is 3.53% (inactive). Under `Cc1ccc2nc(-c3ccc(Br)cc3)cn2c1` stands 75.1% (active). As for `C=CCn1c(C)cc(C(=O)CN2C(=O)c3ccccc3C2=O)c1C`, the figure is -0.12% (inactive).

For `O=C1CCC(Cc2ccccc2)N1` (stereo not given), the inhibition is 0.74% (inactive). `COc1ccc(CNC(=O)CCn2cccc2)cc1`: the inhibition is 3.81% (inactive).

For the compound `CC(OC(=O)c1ccc2noc(-c3ccccc3)c2c1)C(N)=O` (stereo not given), the inhibition is 26.5% (active).

Take `CCN(C(=O)Cc1c(C(=O)O)n(CC)c2ccccc12)c1ccccc1C`: the inhibition is -6.6% (inactive).

Turning to `O=C(C1CCC(=O)N(C2CC2)C1)N1CCN(c2ccc(Cl)cc2)CC1` (stereo not given), the inhibition was 0.69% (inactive). As for `Cc1cccc(C(=O)NCCCN(C)CCCNC(=O)c2cccc(C)c2)c1`, the figure is -1.31% (inactive); as for `Cn1cc([N+](=O)[O-])c(C(=O)Nc2cnn(Cc3ccc(F)cc3)c2)n1`, -0.28% (inactive); as for `COC(=O)c1ccc(Nc2ncnc3sccc23)cc1`, -0.64% (inactive).
